# Screen size: about 5,500 compounds; about 2,000 (36%) were called active. Inconclusive results (about 18%) are left out. The list shows a part of the results. Unmarked numbers belong to inactive results. Rule as the data show it: active = normalized growth mostly below about 0.91 (no sharp cut-off); inconclusive = no clear call, values can overlap the other calls; inactive = mostly above about 0.92.
# Experiment: chemical genetic growth profiling, strain panel (AID 1159580);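 also: tested at 20 µM; growth read once vehicle control cultures reached saturation at 30 °C; 1 = growth at the plate median or of vehicle wells; lower values mean less growth of the strain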
# Conditions: growth OD
smiles,measurement,setting,value
COc1ccc(-c2coc3cc(OC)cc(O)c3c2=O)cc1,normalized growth,"S. cerevisiae deletion strains, locus YAL013W, strain DEP1, active compounds read low",0.962
same,normalized growth,"S. cerevisiae deletion strains, locus YBR021W, strain FUR4, active compounds read low",0.862
same,normalized growth,"S. cerevisiae deletion strains, locus YBR229C, strain ROT2, active compounds read low",0.98
same,normalized growth,"S. cerevisiae deletion strains, locus YCL029C, strain bik1, active compounds read low",0.966
same,normalized growth,"S. cerevisiae deletion strains, locus YDL035C, strain GPR1, active compounds read low",0.959
same,normalized growth,"S. cerevisiae deletion strains, locus YDL074C, strain BRE1, active compounds read low",0.91
same,normalized growth,"S. cerevisiae deletion strains, locus YDL101C, strain DUN1, active compounds read low",0.98
same,normalized growth,"S. cerevisiae deletion strains, locus YDL134C, strain PPH21, active compounds read low",0.982
same,normalized growth,"S. cerevisiae deletion strains, locus YDL185W, strain tfp1, active compounds read low",0.968
same,normalized growth,"S. cerevisiae deletion strains, locus YDL192W, strain arf1, active compounds read low",0.96
same,normalized growth,"S. cerevisiae deletion strains, locus YDR101C, strain arx1, active compounds read low",0.96
same,normalized growth,"S. cerevisiae deletion strains, locus YDR150W, strain NUM1, active compounds read low",0.991
same,normalized growth,"S. cerevisiae deletion strains, locus YDR162C, strain NBP2, active compounds read low",0.983
same,normalized growth,"S. cerevisiae deletion strains, locus YDR318W, strain mcm21, active compounds read low",0.922
same,normalized growth,"S. cerevisiae deletion strains, locus YDR388W, active compounds read low",0.957
same,normalized growth,"S. cerevisiae deletion strains, locus YDR502C, strain sam2, active compounds read low",0.967
same,normalized growth,"S. cerevisiae deletion strains, locus YEL061C, strain CIN8, active compounds read low",0.982
same,normalized growth,"S. cerevisiae deletion strains, locus YER110C, active compounds read low",0.958
same,normalized growth,"S. cerevisiae deletion strains, locus YER155C, strain BEM2, active compounds read low",0.967
same,normalized growth,"S. cerevisiae deletion strains, locus YER167W, strain BCK2, active compounds read low",0.933
same,normalized growth,"S. cerevisiae deletion strains, locus YGL078C, strain dbp3, active compounds read low",0.978
same,normalized growth,"S. cerevisiae deletion strains, locus YGL086W, strain mad1, active compounds read low",0.955
same,normalized growth,"S. cerevisiae deletion strains, locus YGL248W, strain PDE1, active compounds read low",0.976
same,normalized growth,"S. cerevisiae deletion strains, locus YGR078C, strain PAC10, active compounds read low",0.952
same,normalized growth,"S. cerevisiae deletion strains, locus YGR135W, strain pre9, active compounds read low",0.94
same,normalized growth,"S. cerevisiae deletion strains, locus YGR229C, strain SMI1, active compounds read low",0.924
same,normalized growth,"S. cerevisiae deletion strains, locus YGR252W, strain gcn5, active compounds read low",0.768
same,normalized growth,"S. cerevisiae deletion strains, locus YHR030C, strain SLT2, active compounds read low",0.972
same,normalized growth,"S. cerevisiae deletion strains, locus YHR079C, strain IRE1 (second series), active compounds read low",0.935
same,normalized growth,"S. cerevisiae deletion strains, locus YHR094C, strain hxt1, active compounds read low",0.976
same,normalized growth,"S. cerevisiae deletion strains, locus YHR129C, strain ARP1, active compounds read low",0.967
same,normalized growth,"S. cerevisiae deletion strains, locus YHR200W, strain rpn10, active compounds read low",0.957
same,normalized growth,"S. cerevisiae deletion strains, locus YIL066C, strain RNR3, active compounds read low",0.975
same,normalized growth,"S. cerevisiae deletion strains, locus YIL073C, strain SPO22, active compounds read low",0.905
same,normalized growth,"S. cerevisiae deletion strains, locus YIL125W, strain kgd1, active compounds read low",0.969
same,normalized growth,"S. cerevisiae deletion strains, locus YIR030C, strain dcg1, active compounds read low",0.97
same,normalized growth,"S. cerevisiae deletion strains, locus YJL095W, strain BCK1, active compounds read low",0.907
same,normalized growth,"S. cerevisiae deletion strains, locus YJL134W, strain LCB3, active compounds read low",0.986
same,normalized growth,"S. cerevisiae deletion strains, locus YJL168C, strain set2, active compounds read low",0.975
same,normalized growth,"S. cerevisiae deletion strains, locus YJL187C, strain SWE1 (second series), active compounds read low",0.972
same,normalized growth,"S. cerevisiae deletion strains, locus YJR043C, strain POL32, active compounds read low",0.911
same,normalized growth,"S. cerevisiae deletion strains, locus YJR075W, strain HOC1, active compounds read low",0.951
same,normalized growth,"S. cerevisiae deletion strains, locus YKL009W, strain mrt4, active compounds read low",0.919
same,normalized growth,"S. cerevisiae deletion strains, locus YKL068W, active compounds read low",0.989
same,normalized growth,"S. cerevisiae deletion strains, locus YKL085W, strain MDH1 (second series), active compounds read low",0.982
same,normalized growth,"S. cerevisiae deletion strains, locus YKL085W, strain MDH1, active compounds read low",0.982
same,normalized growth,"S. cerevisiae deletion strains, locus YKL190W, strain CNB1, active compounds read low",0.979
same,normalized growth,"S. cerevisiae deletion strains, locus YKR001C, strain vps1, active compounds read low",0.898 (active)
same,normalized growth,"S. cerevisiae deletion strains, locus YLR039C, strain RIC1, active compounds read low",0.971
same,normalized growth,"S. cerevisiae deletion strains, locus YLR058C, strain SHM2, active compounds read low",0.974
same,normalized growth,"S. cerevisiae deletion strains, locus YLR102C, strain apc9, active compounds read low",0.969
same,normalized growth,"S. cerevisiae deletion strains, locus YLR262C, strain YPT6, active compounds read low",0.959
same,normalized growth,"S. cerevisiae deletion strains, locus YLR268W, strain sec22, active compounds read low",0.957
same,normalized growth,"S. cerevisiae deletion strains, locus YLR330W, strain CHS5, active compounds read low",0.977
same,normalized growth,"S. cerevisiae deletion strains, locus YLR342W, strain FKS1 (second series), active compounds read low",0.859
same,normalized growth,"S. cerevisiae deletion strains, locus YLR371W, strain rom2, active compounds read low",0.969
same,normalized growth,"S. cerevisiae deletion strains, locus YLR418C, strain cdc73, active compounds read low",0.889
same,normalized growth,"S. cerevisiae deletion strains, locus YML016C, strain PPZ1, active compounds read low",0.975
same,normalized growth,"S. cerevisiae deletion strains, locus YML032C, strain rad52, active compounds read low",0.94
same,normalized growth,"S. cerevisiae deletion strains, locus YML124C, strain tub3, active compounds read low",0.974
same,normalized growth,"S. cerevisiae deletion strains, locus YMR078C, strain ctf18, active compounds read low",0.96
same,normalized growth,"S. cerevisiae deletion strains, locus YMR223W, strain ubp8, active compounds read low",0.94
same,normalized growth,"S. cerevisiae deletion strains, locus YMR263W, strain SAP30, active compounds read low",0.967
same,normalized growth,"S. cerevisiae deletion strains, locus YMR307W, strain GAS1, active compounds read low",0.81
same,normalized growth,"S. cerevisiae deletion strains, locus YNL067W, strain RPL9B, active compounds read low",0.977
same,normalized growth,"S. cerevisiae deletion strains, locus YNL128W, strain TEP1, active compounds read low",0.994
same,normalized growth,"S. cerevisiae deletion strains, locus YNL153C, strain GIM3, active compounds read low",0.995
same,normalized growth,"S. cerevisiae deletion strains, locus YNL233W, strain BNI4, active compounds read low",0.923
same,normalized growth,"S. cerevisiae deletion strains, locus YNL250W, strain rad50, active compounds read low",0.968
same,normalized growth,"S. cerevisiae deletion strains, locus YNL271C, strain bni1, active compounds read low",0.973
same,normalized growth,"S. cerevisiae deletion strains, locus YNL298W, strain CLA4, active compounds read low",0.928
same,normalized growth,"S. cerevisiae deletion strains, locus YNL307C, strain MCK1, active compounds read low",0.805 (active)
same,normalized growth,"S. cerevisiae deletion strains, locus YNL322C, strain KRE1, active compounds read low",0.985
same,normalized growth,"S. cerevisiae deletion strains, locus YNR052C, strain pop2, active compounds read low",0.968
same,normalized growth,"S. cerevisiae deletion strains, locus YOL006C, strain TOP1, active compounds read low",0.863
same,normalized growth,"S. cerevisiae deletion strains, locus YOL012C, strain htz1",1.51
same,normalized growth,"S. cerevisiae deletion strains, locus YOL147C, strain pex11, active compounds read low",0.969
same,normalized growth,"S. cerevisiae deletion strains, locus YOR061W, strain CKA2, active compounds read low",0.996
same,normalized growth,"S. cerevisiae deletion strains, locus YOR069W, strain VPS5, active compounds read low",0.984
same,normalized growth,"S. cerevisiae deletion strains, locus YOR136W, strain idh2, active compounds read low",0.971
same,normalized growth,"S. cerevisiae deletion strains, locus YOR144C, strain elg1, active compounds read low",0.975
same,normalized growth,"S. cerevisiae deletion strains, locus YOR184W, strain ser1, active compounds read low",0.872 (active)
same,normalized growth,"S. cerevisiae deletion strains, locus YOR316C, strain cot1, active compounds read low",0.96
same,normalized growth,"S. cerevisiae deletion strains, locus YPL055C, strain LGE1, active compounds read low",0.92
same,normalized growth,"S. cerevisiae deletion strains, locus YPL241C, strain CIN2, active compounds read low",0.987
same,normalized growth,"S. cerevisiae deletion strains, locus YPR119W, strain clb2, active compounds read low",0.972
same,normalized growth,"S. cerevisiae deletion strains, locus YPR141C, strain kar3, active compounds read low",0.99
same,normalized growth,"S. cerevisiae deletion strains, locus YPR163C, strain tif3, active compounds read low",0.973
same,normalized growth,"S. cerevisiae deletion strains, locus YPR167C, strain met16, active compounds read low",0.97
same,normalized growth,"S. cerevisiae deletion strains, strain wtn01, active compounds read low",0.944
same,normalized growth,"S. cerevisiae strains, strain wild type, active compounds read low",0.963

# — PubChem BioAssay AID1159580 (chemical genetic matrix, 2015)
